{"source": "PubChem BioAssay AID588590", "about": "(National Center for Advancing Translational Sciences (NCATS), 2011)", "note": "Among all 390,000 compounds or so, about 4,000 (1%) were called active. A call without a number means that no potency is given here. About 7% were inconclusive and are not listed. This is one part of a sample in which actives are shown more often than they occur. Calls come from the whole dose curve; as a rule, active = well fitted inhibition curve with a large enough effect; inconclusive = small, poorly fitted or top-dose-only effect, or another doubt; inactive = no such curve, though single readings can be large or run the other way."}
{"biological_target": "DNA polymerase iota (Homo sapiens) (UniProt Q9UNA4)", "sequence (Q9UNA4 whole entry, looked up)": "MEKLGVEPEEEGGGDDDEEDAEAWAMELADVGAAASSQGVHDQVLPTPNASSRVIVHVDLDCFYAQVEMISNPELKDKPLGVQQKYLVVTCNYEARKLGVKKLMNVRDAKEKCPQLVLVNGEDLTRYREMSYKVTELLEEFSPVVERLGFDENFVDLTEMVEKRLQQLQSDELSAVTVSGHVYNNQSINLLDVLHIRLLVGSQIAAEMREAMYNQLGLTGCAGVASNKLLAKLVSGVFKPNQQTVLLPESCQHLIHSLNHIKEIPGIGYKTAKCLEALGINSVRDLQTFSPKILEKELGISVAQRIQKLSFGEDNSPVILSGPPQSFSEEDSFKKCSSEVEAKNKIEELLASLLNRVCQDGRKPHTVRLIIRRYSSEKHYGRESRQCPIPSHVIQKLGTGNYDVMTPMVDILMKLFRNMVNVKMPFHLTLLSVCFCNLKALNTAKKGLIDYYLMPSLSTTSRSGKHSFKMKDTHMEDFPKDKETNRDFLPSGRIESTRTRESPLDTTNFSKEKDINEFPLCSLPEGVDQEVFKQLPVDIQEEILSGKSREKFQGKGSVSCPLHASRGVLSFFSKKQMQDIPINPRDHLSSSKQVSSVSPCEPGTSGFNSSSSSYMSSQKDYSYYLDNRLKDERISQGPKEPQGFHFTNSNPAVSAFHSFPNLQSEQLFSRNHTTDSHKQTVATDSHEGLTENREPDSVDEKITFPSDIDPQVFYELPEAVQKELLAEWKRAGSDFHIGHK", "test": "qHTS for Inhibitors of Polymerase Iota; note: potency is the fitted concentration of half-maximal effect", "settings": "Pol iota fluorescent replication assay, 10 min; series mostly up to 115 µM", "method_in_brief": "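Pol iota at 10 nM preincubated 15 min with compounds at room temperature; reaction started with fluorescent substrate, 50 nM final. Fluorescence read kinetically at 0 and 10 min; buffer-only wells as negative control.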"}
{"compound": "Cc1ccc(-c2nn(-c3ccccc3)cc2/C=C/C(=O)Nc2cccc(S(N)(=O)=O)c2)cc1", "Potency": "inactive"}
{"compound": "O=S(=O)(Nc1cccc2cccnc12)c1cccc2cccnc12", "Potency": "inactive"}
{"compound": "COc1ccc(NC(=O)c2ccco2)cc1NC(=O)COc1ccc(C)c(C)c1", "Potency": "70.8 µM (active)"}
{"compound": "Cc1ccc(N(CC(=O)NCC(C)c2ccccc2)S(=O)(=O)N(C)C)cc1", "note": "(centres undefined)", "Potency": "inactive"}
{"compound": "C/C=C(\\C)C(=O)N1CC2(CC(c3cccc(NC(=O)CCCCC)c3)=NO2)C[C@@H]1C(N)=O", "note": "(some centres undefined)", "Potency": "inactive"}
{"compound": "CSc1n[nH]c(-c2ccco2)n1", "Potency": "inactive"}
{"compound": "CN(C(=N)N)c1ccc(/C=C2\\C=Cc3ccccc32)cc1", "Potency": "inactive"}
{"compound": "Cc1ccc(Cl)cc1N1CCN(C(=O)C2CCC(CNS(=O)(=O)c3cccs3)CC2)CC1", "note": "(centres undefined)", "Potency": "inactive"}
{"compound": "CS(=O)(=O)c1ccc(Cl)c(NC(=O)COC(=O)c2ncc(Cl)c(Cl)c2Cl)c1", "Potency": "inactive"}
{"compound": "COc1ccc(/C=C/C(=O)NC(=S)N2CCCC(C(N)=O)C2)cc1", "note": "(centres undefined)", "Potency": "inactive"}
{"compound": "CCCOc1ccc(C2c3c(-c4ccccc4O)n[nH]c3C(=O)N2Cc2cccnc2)cc1", "note": "(centres undefined)", "Potency": "inactive"}
{"compound": "O=C(CCNC(=O)c1ccccc1Cl)NN=Cc1ccco1", "Potency": "inactive"}
{"compound": "CCCOc1ccc(Cn2c(O)cc(=O)[nH]c2=O)cc1", "Potency": "22.4 µM (active)"}
{"compound": "CCC(CC)C(=O)Nc1ccc(S(=O)(=O)Nc2nccs2)cc1", "Potency": "inactive"}
{"compound": "CCc1nnc(NC(=O)CCC(=O)NCc2ccccc2OC)s1", "Potency": "inactive"}
{"compound": "CCOC(=O)CC1C(=O)NCCN1c1nc2c(C)cccn2c(=O)c1/C=C1\\SC(=S)N(C(C)CC)C1=O", "note": "(centres undefined)", "Potency": "39.8 µM (active)"}
{"compound": "COc1cccc(C(=O)Nc2ccc3oc(-c4ccc5ccccc5c4)nc3c2)c1", "Potency": "inactive"}
{"compound": "COc1ccc(Cn2c(=O)n(-c3ccccc3C)c(=O)c3c4c(sc32)CN(C(C)=O)CC4)cc1", "Potency": "inactive"}
{"compound": "COc1ccc(OC)c(NC(=O)/C=C/c2ccc(C)o2)c1", "Potency": "inactive"}
{"compound": "COC1=C(N2CCOCC2)C(=O)c2ccccc2C1=O", "Potency": "14.1 µM (active)"}
{"compound": "COc1cc2nc(SCC(=O)Nc3ccccc3F)n3nc(-c4ccccc4)nc3c2cc1OC", "Potency": "inactive"}
{"compound": "N#Cc1ccc[n+](CC(=O)c2ccc(F)cc2)c1", "Potency": "inactive"}
{"compound": "COc1ccc(NC(=O)c2sc(N3CCOCC3)nc2-c2ccccc2)c(OC)c1", "Potency": "inactive"}
{"compound": "CCOC(=O)c1c(C)[nH]c(C)c1S(=O)(=O)N1CCC(C(=O)Nc2ccc(C)c(Cl)c2)CC1", "Potency": "inactive"}
{"compound": "Cc1ccc(Cc2c(C)nc3nc(SCC(=O)NCCN4CCOCC4)nn3c2C)cc1", "Potency": "inactive"}
{"compound": "Cc1ccc(S(=O)(=O)N2CCCc3cc(NS(=O)(=O)c4cc(C)ccc4C)ccc32)cc1", "Potency": "inactive"}
{"compound": "CC(C)C1N=C2c3ccccc3N=C(SCC(=O)c3ccc(O)c(O)c3)N2C1=O", "note": "(centres undefined)", "Potency": "1.41 µM (active)"}
{"compound": "Cc1ccc(C(=O)NNc2ncnc3ccccc23)cc1", "Potency": "inactive"}
{"compound": "CC1=NN(c2ccc(Cl)c(C(=O)O)c2)C(=O)/C1=C/c1ccc(-c2ccccc2[N+](=O)[O-])o1", "Potency": "1.41 µM (active)"}
